# Laboratory results as given in PubChem BioAssay (NCATS).
# Results filed as inconclusive are left out. Entries that show only a call come without a potency. Calls of active or inactive are those of the source. Unless noted, the call rests on the fitted dose curve; in most records, active means well fitted curve in the direction sought with a large enough effect; inconclusive means small, poorly fitted or top-dose-only effect, or another doubt; inactive means no such curve, though single readings can be large; an effect the other way counts as inactive or inconclusive.
# Columns and labels:
# [1] = P-glycoprotein substrates identified in KB-8-5-11 adenocarcinoma cell line, qHTS therapeutic library screen (AID 1346987); further: nearly all actives have a fitted effect of over 65% in size; further: potency means the concentration at half of the fitted maximal effect
# Procedure, shortened: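 In this qHTS, P-gp-rich KB-8-5-11 cells received library compounds across a concentration range. Viability was quantified by luminescence after 72 h at 37 degree C.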
# [2] = Primary fluorescence-based thiol-reactive (MSTI) qHTS assay for identification of artifact compounds. (AID 1845221); further: nearly all actives have a fitted effect of over 65% in size; further: potency means the concentration at half of the fitted maximal effect
# Procedure, shortened: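 A multi-concentration qHTS design tested compounds against 4 uM MSTI, pH 7.4 phosphate-buffered saline. Plates were protected from light for 1 h at room temperature before imaging fluorescence.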
# CRL-7250 = normal cell line; experiment: Cytotoxic Profiling of Annotated Libraries Using Quantitative High-Throughput Screening (AID 1296008); conditions: Five cell lines viability, CellTiter-Glo ATP luminescence, 48-72 h; max response: stronger effect = lower value; further: nearly all actives have a fitted effect of over 60% in size; further: potency means the concentration at half of the fitted maximal effect
# Procedure, shortened: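 Cytotoxicity was measured as CellTiter-Glo ATP luminescence, read after 10 min at room temperature. Compound treatment of the cells lasted 48 or 72 hr at 37 degrees Celsius in a qHTS format.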
# PA-1 = experiment: Primary qHTS to identify gynecologic anti-cancer compounds using libraries of approved drugs and bioactive compounds (AID 1345084); conditions: Gynecologic cancer cell panel viability, ATPlite luminescence, 48 h; series mostly up to 57.5 µM; further: nearly all actives have a fitted effect of over 55% in size; further: potency means the concentration at half of the fitted maximal effect
# Procedure, shortened: (§1)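 ATP-based viability (ATPlite), 1,000 cells/well, 16 h pre-incubation, 48 h compound at 37 C, 5% CO2, 15 min RT before read.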
# [3] = qHTS to identify inhibitors of the type 1 interferon - major histocompatibility complex class I in skeletal muscle: primary screen against the NCATS Mechanism Interrogation Plate v5.0 (MIPE) Libary (AID 1347411); further: nearly all actives have a fitted effect of over 65% in size
# Procedure, shortened: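 HLA-B HiBit myoblasts, dexamethasone-free medium + 4 ng/ml IFN-b, 24 h compound, 11-pt 1:3 from 46 uM final. Readout: Nano-Glo HiBiT lytic luminescence after 10 min lysis, RT.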
# [4] = molecular target: Cytochrome P450 2C9 (Homo sapiens) (UniProt P11712); experiment: Cytochrome P450 family 2 subfamily C member 9 (CYP2C9) small molecule antagonists: luciferase biochemical (cell-free) qHTS assay (AID 1645842; active means well fitted curve in the direction sought with a large enough effect in the repeat runs; an effect the other way counts as inactive or inconclusive; further: nearly all actives have a fitted effect of over 55% in size; further: potency means the concentration at half of the fitted maximal effect)
# Cytochrome P450 2C9 (Homo sapiens), sequence (P11712 whole entry, looked up): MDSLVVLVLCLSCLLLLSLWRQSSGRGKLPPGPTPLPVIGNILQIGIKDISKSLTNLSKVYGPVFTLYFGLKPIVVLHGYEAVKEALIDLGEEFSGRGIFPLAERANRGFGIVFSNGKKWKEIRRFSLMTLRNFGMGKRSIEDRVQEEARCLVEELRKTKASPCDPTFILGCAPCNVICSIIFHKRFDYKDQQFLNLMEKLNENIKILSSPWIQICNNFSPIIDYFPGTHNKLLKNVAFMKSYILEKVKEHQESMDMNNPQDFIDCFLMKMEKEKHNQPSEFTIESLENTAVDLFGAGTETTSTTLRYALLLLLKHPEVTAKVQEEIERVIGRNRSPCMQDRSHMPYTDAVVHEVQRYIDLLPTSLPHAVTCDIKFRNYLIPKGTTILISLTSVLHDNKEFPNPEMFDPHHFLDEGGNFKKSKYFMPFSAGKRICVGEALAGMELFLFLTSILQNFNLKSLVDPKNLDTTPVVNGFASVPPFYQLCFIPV
# Procedure, shortened: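 P450-Glo CYP2C9 system: proluciferin substrate with enzyme in mix containing 0.4% BSA, 10 min at room temperature, then NADPH regeneration solution added and incubated 1 h at 37C. Detection reagent stopped reaction; luminescence read after 20 min as RLU.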
# [5] = Primary redox qHTS assay for identification of artifact compounds. (AID 1845223)
# Procedure, shortened: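 Redox-cycling detection via DTT (250 uM final) oxidation coupled to Amplex Red (25 uM)/HRP (250 mU/mL) in HBSS. 15 min preincubation plus 30 min after DTT, room temperature. Ex/Em 525/598 nm; 4-parameter Hill fit against DMSO and 10 uM DA3003.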
# CAOV3 = experiment: Primary qHTS to identify gynecologic anti-cancer compounds using libraries of approved drugs and bioactive compounds (AID 1345084); conditions: Gynecologic cancer cell panel viability, ATPlite luminescence, 48 h; series mostly up to 57.5 µM; further: nearly all actives have a fitted effect of over 55% in size; further: potency means the concentration at half of the fitted maximal effect
# Procedure, shortened: as §1
# [6] = test system: Zika virus NS2B-NS3 protease (linked construct); experiment: Confirmatory screen NINDS AMC qHTS for Zika virus inhibitors (AID 1347152); further: potency means the concentration at half of the fitted maximal effect; nearly all actives have a fitted effect of over 70% in size
# Procedure, shortened: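 Concentration-response confirmation used the NINDS linked protease (NS2B hydrophilic domain joined to NS3 protease domain), 1 nM, with a 15-min compound preincubation. Substrate, Nle-KRR-AMC at 10 microM, was read by UV fluorescence before and after 15 min.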
# [7] = Confirmatory screen GU Rhodamine qHTS for Zika virus inhibitors qHTS (AID 1347157); further: potency means the concentration at half of the fitted maximal effect; nearly all actives have a fitted effect of over 70% in size
# Procedure, shortened: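 Percent inhibition came from the 15-min rise in Rhodamine110 fluorescence (1.5 microM substrate, ~15% conversion), normalized to no-inhibitor and no-enzyme wells and Hill-fitted. Unlinked protease, 25 nM, pH 8.0 Tris buffer; compounds up to 114 microM, 15-min preincubation.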
# [8] = Tertiary RLuc qRT-PCR qHTS assay for Zika virus inhibitors (AID 1347169)
# Procedure, shortened: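 Inhibition of ZIKV-RLuc replication in Vero cells, read as Renilla luminescence 1-1.5 hrs after live-cell substrate addition, following 48-72 hrs infection at MOI 1-2 in presence of compound.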
# [9] = molecular target: Catechol O-methyltransferase (Homo sapiens) (UniProt P21964); experiment: Confirmatory Screen for Target Class Profiling of Small Molecule Inhibitors of Methyltransferases (AID 1745852); conditions: MTase-Glo luminescence, SAH detection, recombinant enzyme; measured here: COMT max response; stronger effect = lower value
# Catechol O-methyltransferase (Homo sapiens), sequence (P21964 whole entry, looked up): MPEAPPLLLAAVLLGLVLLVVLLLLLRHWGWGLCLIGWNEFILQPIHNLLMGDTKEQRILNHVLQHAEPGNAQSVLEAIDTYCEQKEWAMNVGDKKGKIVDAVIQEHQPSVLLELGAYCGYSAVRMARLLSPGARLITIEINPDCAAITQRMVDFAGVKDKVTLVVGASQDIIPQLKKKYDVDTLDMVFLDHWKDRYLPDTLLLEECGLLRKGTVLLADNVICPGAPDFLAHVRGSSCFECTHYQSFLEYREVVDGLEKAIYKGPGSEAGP
# [10] = molecular target: Guanidinoacetate N-methyltransferase (Homo sapiens) (UniProt Q14353); experiment: as above; conditions: activity change, negative = inhibition: at 57.3 µM (top of the series) unless noted
# [11] = molecular target: Nicotinamide N-methyltransferase (Homo sapiens) (UniProt P40261); experiment: as above; conditions: MTase-Glo luminescence, SAH detection, recombinant enzyme; measured here: NNMT max response; stronger effect = lower value
# Nicotinamide N-methyltransferase (Homo sapiens), sequence (P40261 whole entry, looked up): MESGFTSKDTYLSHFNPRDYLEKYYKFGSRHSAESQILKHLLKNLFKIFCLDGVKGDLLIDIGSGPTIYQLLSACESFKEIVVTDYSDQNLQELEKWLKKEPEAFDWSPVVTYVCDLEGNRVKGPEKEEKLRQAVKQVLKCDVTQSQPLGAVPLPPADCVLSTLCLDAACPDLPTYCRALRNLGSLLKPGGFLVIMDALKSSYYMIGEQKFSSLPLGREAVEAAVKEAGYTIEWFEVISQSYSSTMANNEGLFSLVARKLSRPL
# [12] = molecular target: Phenylethanolamine N-methyltransferase (Homo sapiens) (UniProt P11086); experiment: as above; conditions: MTase-Glo luminescence, SAH detection, recombinant enzyme; measured here: PNMT max response; stronger effect = lower value
# Phenylethanolamine N-methyltransferase (Homo sapiens), sequence (P11086 whole entry, looked up): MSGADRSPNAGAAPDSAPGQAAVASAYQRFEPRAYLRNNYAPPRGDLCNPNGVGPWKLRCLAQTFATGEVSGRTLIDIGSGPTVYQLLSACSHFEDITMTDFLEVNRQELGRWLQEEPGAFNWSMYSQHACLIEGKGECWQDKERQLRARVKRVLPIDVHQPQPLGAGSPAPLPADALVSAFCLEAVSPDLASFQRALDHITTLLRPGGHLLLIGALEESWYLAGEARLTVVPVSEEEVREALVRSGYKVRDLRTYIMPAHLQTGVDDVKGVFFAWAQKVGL
# SKOV3 = experiment: Primary qHTS to identify gynecologic anti-cancer compounds using libraries of approved drugs and bioactive compounds (AID 1345084); conditions: Gynecologic cancer cell panel viability, ATPlite luminescence, 48 h; series mostly up to 57.5 µM; further: nearly all actives have a fitted effect of over 55% in size; further: potency means the concentration at half of the fitted maximal effect
# Procedure, shortened: as §1
# [13] = molecular target: Cytochrome P450 2D6 (Homo sapiens) (UniProt P10635); experiment: Cytochrome P450 family 2 subfamily D member 6 (CYP2D6) small molecule antagonists: luciferase biochemical (cell-free) qHTS assay (AID 1645840; active means well fitted curve in the direction sought with a large enough effect in the repeat runs; an effect the other way counts as inactive or inconclusive; further: nearly all actives have a fitted effect of over 55% in size; further: potency means the concentration at half of the fitted maximal effect)
# Cytochrome P450 2D6 (Homo sapiens), sequence (P10635 whole entry, looked up): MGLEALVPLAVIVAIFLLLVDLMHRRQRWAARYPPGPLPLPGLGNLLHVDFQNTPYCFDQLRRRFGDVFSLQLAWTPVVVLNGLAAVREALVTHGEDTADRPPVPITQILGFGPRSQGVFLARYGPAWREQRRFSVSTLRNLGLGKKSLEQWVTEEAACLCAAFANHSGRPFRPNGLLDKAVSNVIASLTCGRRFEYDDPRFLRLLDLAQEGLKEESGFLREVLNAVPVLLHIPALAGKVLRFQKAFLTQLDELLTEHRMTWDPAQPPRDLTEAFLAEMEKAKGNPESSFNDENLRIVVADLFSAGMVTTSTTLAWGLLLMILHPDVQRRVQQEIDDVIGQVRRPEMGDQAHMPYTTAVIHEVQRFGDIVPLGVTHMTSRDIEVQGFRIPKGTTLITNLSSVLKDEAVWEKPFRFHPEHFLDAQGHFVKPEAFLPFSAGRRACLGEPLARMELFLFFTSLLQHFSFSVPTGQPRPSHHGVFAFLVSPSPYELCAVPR
# Procedure, shortened: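 P450-Glo CYP2D6 system: proluciferin substrate converted by enzyme to luciferin, read by luminescence proportional to activity. Enzyme-substrate mix with compound 10 min at room temperature, then NADPH regeneration 1 h before detection reagent.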
# HACAT = experiment: qHTS assay to identify novel small-molecules to repurpose for Merkel cell carcinoma treatment (AID 1296009); conditions: MCC and control cell lines, CellTiter-Glo viability, 72 h; at 44.8 µM (top of the series) unless noted; further: nearly all actives have a fitted effect of over 60% in size
# Procedure, shortened: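 Cell viability measured by CellTiter-Glo following 72 hr compound treatment at 37 degree celsius, with NPC and MIPE libraries tested in 8- and 11-point concentration series.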
structure (smiles),measurement,setting,value
OCC(CO)(CO)NCC(O)Cn1c2ccc(Cl)cc2c2cc(Cl)ccc21 (stereo unspecified),Potency,[1],inactive
same,Potency,[2],inactive
same,max response,CRL-7250,-2.15% (inactive)
same,Potency,PA-1,inactive
Cn1nccc1Nc1nccc(-c2ccn([C@H](CO)c3ccc(Cl)c(F)c3)c(=O)c2)n1,Potency,[1],inactive
same,Potency,[3],inactive
same,Potency,[4],19 µM (active)
same,Potency,[5],inactive
same,outcome,CRL-7250,inactive
same,Potency,CAOV3,inactive
CC1CCN(C(c2ccc(F)cc2)c2ccc(C(C)C(=O)O)cc2-c2ccc(C(F)(F)F)cc2)CC1 (stereo unspecified),Potency,[6],13.9 µM (active)
same,Potency,[7],3.93 µM (active)
same,Potency,[8],6.58 µM (active)
same,Potency,[4],9.52 µM (active)
same,activity,[9],4.19%
same,"activity change, negative = inhibition",[10],0%
same,activity,[11],-58.6%
same,activity,[12],4.79%
same,Potency,[2],inactive
same,Potency,[5],inactive
same,max response,CRL-7250,-3.89% (inactive)
same,Potency,PA-1,inactive
same,Potency,SKOV3,inactive
Cc1ccc(CCCO)c(NCc2ccc3nc(NCCCN4CCOCC4)n(Cc4nc(C)ccc4O)c3c2)c1,Potency,CRL-7250,23.1 µM (active)
N#Cc1c[nH]c2c(C(=O)N3CCN(CCc4ccc(F)cc4)CC3)cccc12,Potency,[13],15.1 µM (active)
same,Potency,[4],13.5 µM (active)
same,outcome,CRL-7250,inactive
same,Potency,CAOV3,inactive
same,Potency,PA-1,inactive
CCC[C@@H](NC(=O)N1C(=O)C(CC)(CC)[C@@H]1Oc1ccc(C(=O)N2CCN(C)CC2)cc1)c1ccc2c(c1)OCO2,Potency,[1],20.6 µM (active)
same,Potency,[13],16.9 µM (active)
same,Potency,[4],3.38 µM (active)
same,max response,CRL-7250,-1.89% (inactive)
same,outcome,HACAT,inactive
same,Potency,CAOV3,inactive
same,Potency,PA-1,inactive
same,Potency,SKOV3,inactive
CCC(=O)c1cc(-c2ccc(Cl)cc2)n(-c2ccc(S(N)(=O)=O)cc2)c1C,Potency,[2],inactive
same,Potency,[5],inactive
same,outcome,CRL-7250,inactive
same,Potency,CAOV3,inactive
same,Potency,PA-1,inactive
N#CCC(C1CCCC1)n1cc(-c2ncnc3[nH]ccc23)cn1 (stereo unspecified),Potency,[13],inactive
same,Potency,[4],15.1 µM (active)
same,Potency,[2],inactive
same,Potency,[5],inactive
same,max response,CRL-7250,-27.8% (inactive)
same,outcome,HACAT,inactive
same,Potency,PA-1,inactive
same,Potency,SKOV3,inactive
CN(C)CCCNc1nc(CN2CCN(C(c3ccc(Cl)cc3)c3ccc(Cl)cc3)CC2)nc2ccccc12,Potency,[4],inactive
same,activity,[9],2.87%
same,"activity change, negative = inhibition",[10],0%
same,activity,[11],-46.9%
same,activity,[12],-0.0137%
same,Potency,[5],inactive
same,max response,CRL-7250,1.9% (inactive)
same,Potency,CAOV3,inactive
same,Potency,PA-1,inactive
Cc1ccccc1C(=O)Nc1ccc(C(=O)N2CCC[C@@H](O)c3cc(Cl)ccc32)c(C)c1,Potency,[4],12 µM (active)
same,Potency,[2],inactive
same,Potency,[5],inactive
same,max response,CRL-7250,-3.25% (inactive)
same,Potency,PA-1,inactive
COc1cccc(CNC(=O)Nc2nc(-c3ccncc3)cs2)c1,Potency,[13],0.601 µM (active)
same,Potency,[4],0.239 µM (active)
same,Potency,[2],inactive
same,max response,CRL-7250,-25.8% (inactive)
same,Potency,PA-1,inactive
same,Potency,SKOV3,inactive
CC[C@H](CO)Nc1nc(Nc2cccc(-c3ccccn3)c2)c2ncn(C(C)C)c2n1,Potency,[1],20.6 µM (active)
same,Potency,[4],0.379 µM (active)
same,Potency,[2],inactive
same,max response,CRL-7250,-6.96% (inactive)
same,Potency,CAOV3,inactive
same,Potency,SKOV3,inactive
CCCCOc1ccc(-c2cncc(C(=O)NCc3cccnc3N3CCOCC3)c2)cc1Cl,Potency,[13],12 µM (active)
same,Potency,[4],3.01 µM (active)
same,Potency,[5],inactive
same,max response,CRL-7250,-9.28% (inactive)
same,Potency,CAOV3,inactive
same,Potency,PA-1,inactive
same,Potency,SKOV3,inactive
Cn1c(NC[C@@H](N)Cc2ccccc2)nc(-c2ccncc2)c(-c2ccc3ccccc3c2)c1=O,Potency,[13],19 µM (active)
same,Potency,[2],inactive
same,Potency,[5],inactive
same,max response,CRL-7250,-1.38% (inactive)
same,Potency,CAOV3,inactive
same,Potency,PA-1,inactive
same,Potency,SKOV3,inactive
C=C(C)[C@@H]1CC[C@]2(C(=O)O)CC[C@]3(C)C(CCC4[C@@]5(C)C[C@@H](O)[C@H](O)C(C)(C)C5CC[C@]43C)C12 (stereo partly specified),Potency,[1],inactive
same,Potency,[2],inactive
same,Potency,[5],inactive
same,max response,CRL-7250,4.85% (inactive)
same,Potency,CAOV3,inactive
same,Potency,PA-1,inactive
Cn1cnc(-c2nccc3c(=O)[nH]c(OCCCC(F)(F)F)nc23)c1,Potency,[5],inactive
same,Potency,CRL-7250,5.8 µM (active)
same,Potency,CAOV3,inactive
same,Potency,SKOV3,6.31 µM (active)
CNc1ccc([N+](=O)[O-])cc1-n1cnc(-c2ccc(C(F)(F)F)cc2)c1,Potency,[13],0.756 µM (active)
same,Potency,[4],3.01 µM (active)
same,Potency,[2],inactive
same,Potency,[5],inactive
same,max response,CRL-7250,1.42% (inactive)
same,Potency,PA-1,inactive
same,Potency,SKOV3,inactive
O=C(c1ccc(F)c(F)c1Nc1ccc(I)cc1F)N1CC(O)([C@@H]2CCCCN2)C1,Potency,[1],20.6 µM (active)
same,Potency,[2],inactive
same,Potency,[5],inactive
same,Potency,CRL-7250,7.31 µM (active)
same,Potency,PA-1,inactive
CC1CCC(n2c3cnccc3c3cnc(Nc4ccc5c(n4)CCN(C(=O)CO)C5)nc32)CC1 (stereo unspecified),Potency,[1],5.8 µM (active)
same,"activity change, negative = inhibition",[3],-18.6% [at 8.44 µM] (inactive)
same,Potency,[13],inactive
same,Potency,[2],inactive
same,Potency,[5],inactive
same,max response,CRL-7250,-12.2% (inactive)
O=C(c1ccc(F)c(F)c1Nc1ccc(I)cc1F)N1CC(O)(C2CCCCN2)C1 (stereo unspecified),Potency,[1],18.4 µM (active)
same,Potency,[2],inactive
same,Potency,[5],inactive
same,Potency,CRL-7250,9.2 µM (active)
same,Potency,SKOV3,20 µM (active)
COCCOCCOc1ccc(C2=N[C@@](C)(C(=O)O)CS2)c(O)c1,Potency,[2],0.377 µM (active)
same,max response,CRL-7250,-74.5% (inactive)
same,Potency,CAOV3,inactive
